About 540 (0.62%) of roughly 87,000 compounds were called active. How the calls were made is not given here. Shown is part of a subset that was picked to be rich in actives. Entries with a potency or affinity are not part of this list.
Test: MT1-MMP gene expression reporter suppression – cell-based, luciferase reporter, luminescence (AID 618);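 further: actives suppress MT1-MMP promoter-driven transcription so potencies describe inhibitors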
Details: MT1-MMP promoter luciferase reporter cells
With `CCCCn1c(O)c(C(C)=Nc2c(C)n(C)n(-c3ccccc3)c2=O)c(=O)[nH]c1=O` the outcome was “inactive”.
In the case of `Cn1c(O)c(C=NCc2cccs2)c(=O)n(C)c1=O`, the outcome is reported as “inactive”.
For `COc1cccc(OCC(=O)N2CCN(C)CC2)c1`, the outcome was “inactive”.
For `CCCCCCOC(=O)c1ccccc1N`, the outcome was “inactive”.
In the case of `CCOC(=O)CC1=C(C(=O)OCC)C2(C(=O)N1CC(=O)OC)C(C#N)=C(N)Oc1ccccc12` (stereo not given), the outcome is reported as “inactive”.
In the case of `COC(=O)C[C@]1(C(=O)OC)CN(C#N)N(c2ccc(Cl)cc2)C12c1ccccc1-c1ccccc12`, the outcome is reported as “active”.
In the case of `O=c1[nH]c2ccccc2n1C1CCN(CCCC(c2ccc(F)cc2)c2ccc(F)cc2)CC1`, the outcome is reported as “active”.
For `CCCN1[C@@H]2C[C@@H](O)CC[C@@H]2C[C@H]1C(=O)OC`, the outcome was “inactive”.
With `CCN1CCN(C(=O)COc2cc(=O)n(CC)c3ccccc23)CC1` the outcome was “inactive”.
With `O=C1CC(N2CCC(n3c(=O)[nH]c4ccccc43)CC2)C(=O)N1c1ccc(F)cc1` (stereo not given) the outcome was “inactive”.
In the case of `C[C@H]1CCC[C@@H](O)CCC/C=C/c2cc(O)cc(O)c2C(=O)O1`, the outcome is reported as “inactive”.
In the case of `O=C1CN=C(c2ccccc2)c2oc3ccc(Br)cc3c2N1`, the outcome is reported as “inactive”.
For `Cc1ccc(C2(O)CC(C)N(C)CC2C)cc1` (stereo not given), the outcome was “inactive”.
With `CC(C)CCC1(CCc2ccncc2)C(=O)NC(=O)NC1=O` the outcome was “inactive”.
In the case of `CCOc1cc(-c2nc3c(C)cccn3c2NCC2CCCO2)ccc1O` (stereo not given), the outcome is reported as “inactive”.
For `CCCCn1c(O)c(C=NC2CC3CCC2(C)C3(C)C)c(=O)[nH]c1=O` (stereo not given), the outcome was “inactive”.
In the case of `Cc1ccc(N(C)C(=O)Oc2cccc3cccnc23)cc1`, the outcome is reported as “inactive”.
In the case of `Nc1ccccc1C(=O)OCCOc1ccccc1`, the outcome is reported as “active”.
For `CN1CCN(C(=O)COc2ccc(-c3nc4ccccc4s3)cc2)CC1`, the outcome was “active”.
With `CC(C)c1cccc(C(C)C)c1OCCn1ccnc1` the outcome was “inactive”.
In the case of `Cc1nc2c(=O)n(C)c(=O)nc-2n(C)n1`, the outcome is reported as “active”.
In the case of `CN(C)CCCN=Cc1c(O)n(CCc2ccc(F)cc2)c(=O)[nH]c1=O`, the outcome is reported as “inactive”.
With `CCCCOP(=O)(CN1CCOCC1)OCCCC` the outcome was “inactive”.
For `CN(C)CCN=Cc1c(O)n(-c2cccc3ccccc23)c(=O)[nH]c1=O`, the outcome was “inactive”.
In the case of `CC12CN3CC(C)(CN(C1)P3(=O)Oc1ccccc1)C2=O` (stereo not given), the outcome is reported as “inactive”.
With `COc1cccc(OC)c1C1=NCC(=O)Nc2c1oc1ccc(Br)cc21` the outcome was “active”.
With `CCC(C)OC(=O)c1c(N)n(Cc2cccs2)c2nc3ccccc3nc12` (stereo not given) the outcome was “inactive”.
For `CCC/C=C(\CCC)C(NP(=O)(c1ccccc1)c1ccccc1)c1ccccc1` (stereo not given), the outcome was “inactive”.
For `Nc1ccccc1C(=O)OC1CSC1`, the outcome was “inactive”.
For `C[C@H]1CCC/C=C/C2C[C@H](O)CC2[C@H](O)/C=C/C(=O)O1` (stereo not given in full), the outcome was “active”.
In the case of `CCn1c(=O)cc(OCC(=O)N2CCN(Cc3ccc4c(c3)OCO4)CC2)c2ccccc21`, the outcome is reported as “inactive”.
In the case of `c1ccc2c(CNC3CCCCCC3)c[nH]c2c1`, the outcome is reported as “inactive”.
With `Cc1ccc(-n2nc(C)cc2NC(=O)COc2cc(C)cc3oc(=O)c4c(c23)CCC4)cc1` the outcome was “inactive”.
In the case of `COC(=O)[C@@H]1[C@@H](C(=O)OC)C2(c3ccccc3-c3ccccc32)N(c2ccc(Cl)cc2)N1C#N`, the outcome is reported as “inactive”.
For `COc1ccc(Nc2ncc(C(=O)N3CCC4(CC3)OCCO4)c3ccccc23)cc1`, the outcome was “inactive”.
For `C[C@H]1CCCC(=O)CCC/C=C/c2cc(O)cc(O)c2C(=O)O1`, the outcome was “inactive”.
With `CN1CCN(C(=O)COc2ccc(S(=O)(=O)N(C)Cc3ccccc3)cc2)CC1` the outcome was “inactive”.
For `COC(=O)C1CN(C#N)N(c2ccc(Cl)cc2)C12c1ccccc1-c1ccccc12` (stereo not given), the outcome was “active”.
With `CCOC(=O)C1=C(N)Oc2ccccc2C12C(=O)N(CC(=O)OC)C(CC(=O)OC)=C2C(=O)OC` (stereo not given) the outcome was “inactive”.
In the case of `O=c1[nH]c2ccccc2n1CCCN1CCC(n2c(=O)[nH]c3cc(Cl)ccc32)CC1`, the outcome is reported as “inactive”.

Reference: PubChem BioAssay AID618 (Sanford-Burnham Center for Chemical Genomics, 2007)
